Screens as filed in PubChem.
15-hLO inh – blocks human 15-lipoxygenase activity; purified 15hLO-1, xylenol orange hydroperoxide absorbance; Potency, µM (series often up to 57.1 µM), for the others: at the top dose activity change, negative = inhibition, hits mostly inhibitors; 74,000 tested, 1.4% active; further: potency means the concentration at half of the fitted maximal effect; on the % scale 0 is the no-effect control and ±100 the full control effect; nearly all actives have a fitted effect of over 55% in size
Target sequence (P16050 whole entry, looked up): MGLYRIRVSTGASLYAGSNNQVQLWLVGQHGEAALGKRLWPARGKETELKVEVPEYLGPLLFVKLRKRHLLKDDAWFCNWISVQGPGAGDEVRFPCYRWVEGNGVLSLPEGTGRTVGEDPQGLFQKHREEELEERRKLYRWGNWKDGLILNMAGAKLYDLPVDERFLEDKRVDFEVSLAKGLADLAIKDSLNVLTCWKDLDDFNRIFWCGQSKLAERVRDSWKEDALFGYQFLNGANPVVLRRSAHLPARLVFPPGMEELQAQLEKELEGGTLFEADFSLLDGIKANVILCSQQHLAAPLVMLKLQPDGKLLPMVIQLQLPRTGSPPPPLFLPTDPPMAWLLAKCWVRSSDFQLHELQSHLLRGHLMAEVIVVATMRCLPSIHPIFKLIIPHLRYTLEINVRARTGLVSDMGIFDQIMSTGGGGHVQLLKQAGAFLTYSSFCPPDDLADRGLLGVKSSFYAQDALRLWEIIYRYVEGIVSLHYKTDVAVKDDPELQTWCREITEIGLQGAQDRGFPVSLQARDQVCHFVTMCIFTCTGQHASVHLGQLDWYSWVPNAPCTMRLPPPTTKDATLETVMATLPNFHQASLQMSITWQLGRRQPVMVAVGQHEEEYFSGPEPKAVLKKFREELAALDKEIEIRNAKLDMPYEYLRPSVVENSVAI
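Quantitative HTS in 25 mM Hepes pH 7.5 containing 0.01% Triton X-100: human 15hLO-1 at 40 nM, arachidonic acid at 50 uM, 6 min turnover. Product quantified via ferrous oxidation/xylenol orange, 573:405 nm absorbance ratio.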
DNA Pol III inh – blocks replication by bacterial DNA polymerase III holoenzyme; reconstituted DNA polymerase III holoenzyme replication, biochemical; 71,000 tested, 0.25% active; Potency, µM (top dose mostly 57.1 µM), for the others: top-dose activity change, negative = inhibition; AID 603; further: potency means the concentration at half of the fitted maximal effect; on the % scale 0 is the no-effect control and ±100 the full control effect
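Reconstituted *E. coli* holoenzyme (0.35 nM Pol III, 1 nM beta, 154 nM SSB, 2 nM primase) was preincubated with compound for 15 min at RT. Synthesis on 1.4 nM ssM13Gori ran 35 min, then was stopped with PicoGreen/EDTA and read as dsDNA fluorescence.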
TsaE inh – YjeE (TsaE) inhibition, E. coli. purified YjeE enzyme, qHTS inhibition assay. Potency, µM. 71,000 tested, 0.05% active. AID 605
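Purified YjeE (10 uM) with BODIPY Texas Red-labeled ADP probe (2 uM); compounds pin-transferred, 15 min at room temperature. Binding inhibition read as decreased fluorescence polarization; ADP titration as control.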
BRCT inh red – BRCT-phosphoprotein interaction inhibition (red fluorophore); P38398; 75,000 tested, 0.03% active; AID 892; Potency, µM (highest dose often 76.9 µM), inactives show at the top dose activity change, negative = inhibition, hits mostly inhibitors; BRCT-phosphopeptide binding, red fluorescence polarization; further: on the % scale 0 is the no-effect control and ±100 the full control effect
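Rhodamine-labelled pBACH1 10-mer (100 nM) bound to BRCT domain (100 nM) at pH 7.3; compounds incubated 12 min room temperature, polarization read. Free peptide defines full inhibition; unlabelled decapeptide titrated as control.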
BRCT inh green – blocks human BRCA1 BRCT binding to phosphopeptide, green readout. P38398. BRCA1 BRCT-phosphopeptide binding, green fluorescence polarization. Potency, µM (highest dose often 76.9 µM), for inactives: at the highest dose activity change, negative = inhibition, most hits filed as inhibitors. 75,000 tested, 0.05% active;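 further: potency means the concentration at half of the fitted maximal effect; plate controls were peptide without protein for full effect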
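Compounds were incubated for 12 min at room temperature with a complex of 100 nM fluorescein-tagged pBACH1 decapeptide and 250 nM His-tagged BRCT protein. Buffer was phosphate pH 7.3 with EDTA, DTT and Tween 20. Disruption of binding lowers the polarization signal.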
Hsp90 Hop PPI – changes Hsp90-Hop TPR2A binding signal, up or down. AlphaScreen TPR2A-His6 binding biotin-Hsp90 C-terminal peptide. Potency, µM (titrated, usually from 57 µM), for the others: at the highest dose activity change, negative = inhibition. 71,000 tested, 0.44% active. AID 595; active means well fitted curve in either direction with a large enough effect; inconclusive means small, poorly fitted or top-dose-only effect, or another doubt; further: potency means the concentration at half of the fitted maximal effect; on the % scale 0 is the no-effect control and ±100 the full control effect
* marks the source's active call; other numbers are inactive results; i = inactive; ? = inconclusive; / = no result given; [ ] = remark or other dose. In the library only some 1.9% were active in any assay of this set; here they are far more common. Unless noted, the call rests on the fitted dose curve; in most records, active means well fitted curve in the direction sought with a large enough effect; inconclusive means small, poorly fitted or top-dose-only effect, or another doubt; inactive means no such curve, though single readings can be large; an effect the other way counts as inactive or inconclusive.

SMILES | 15-hLO inh | DNA Pol III inh | TsaE inh | BRCT inh red | BRCT inh green | Hsp90 Hop PPI
O=C(CSc1nnc(-c2ccccc2)o1)c1nnc(-c2ccccc2)o1 | 20µM* | 0% | i | 0% | 10% | -19%
COCC(=O)Nc1sc2c(c1C(=O)OC)CCC(C)C2 (configuration not stated) | 25µM* | -5% | i | -2% | -4% | 6%
CCCn1c(-c2ccc(F)cc2)nc2c(NCC(C)(C)CN(C)C)nc(C)nc21 | 13µM* | -12% | i | 0% | -1% | -5%
CN(C)C(=O)c1ccc(-c2cc(-n3ccnc3)ncn2)cc1 | 25µM* | -6% | i | 0% | 0% | -6%
COc1ccc(N2Cc3cccc(C(=O)O)c3C2=O)cc1 | -14% | 16µM* | i | -7% | -6% | -3%
CC(C)=CCC[C@](C)(O)C1CC=C(C)CC1 (some centres not stated) | 13µM* | / | / | 1% | 1%[3.08 µM] | /
S=C([S-])NCCNC(=S)[S-].[Zn+2] | 13µM* | 0.4µM* | i | -26% | 0% | 16µM*
O=C(/N=C1\NC(=O)C(F)(C(F)(F)F)S1)NC1CCCCC1 (configuration not stated) | 10µM* | -6% | i | -2% | 5% | -5%
NC1=C(O)C(=O)[C@H](c2c[nH]c3ccc(OCc4ccccc4)cc23)O1 | -3%[11.4 µM] | -4%[11.4 µM] | i | 1%[15.4 µM] | -1%[15.4 µM] | 8%[11 µM]
COC(=O)Nc1sc2c(c1C(N)=O)CCCCCC2 | 13µM* | -8% | i | 0% | -1% | -3%
CN(C)CCCNC(=O)c1ccc(Cc2nc3ccccc3[nH]2)cc1 | 8% | / | / | 1% | -2% | /
Cc1ccc(C)c(S(=O)(=O)C(C#N)c2nc3ccccc3nc2N2CCOCC2)c1 (configuration not stated) | -15% | 2% | i | -1% | -1% | 0%
N.N.N.N.N.N.N.N.N.N.N.N.N.N.O.O.[Ru].[Ru].[Ru] | -51% | 32µM* | 79µM* | 0% | 3% | 16µM*
CN1/C(=C/C=N/n2cnnc2)C(C)(C)c2ccccc21 | 25µM* | -6% | i | 1% | -1% | 2%
COc1ccc2[nH]c(=O)c(CN(Cc3nnnn3Cc3ccco3)C3CCCCC3)cc2c1 | 6.3µM* | -17% | i | -10% | -14% | -11%
Cc1ccc(NC(=O)Cn2cccc2)cc1C | 9% | 0% | i | 0% | 2% | -7%
CNC(=O)Oc1ccc2c(c1)C1(C)CCN(C)C1N2C (configuration not stated) | -11%[25.6 µM] | / | / | 1% | -1% | /
O=C(c1cc(-c2ccccc2O)on1)N1CCc2ccccc2C1 | -26% | -4% | i | -1% | 0% | 2%
Nc1ccc(N2CCCCCC2)cc1 | 3.2µM* | -5% | i | -7% | -3% | ?
Cc1cc(O)c(-c2cc(O)c(C)cc2O)cc1O | 1.6µM* | -9%[11.4 µM] | i | -1%[15.4 µM] | 1%[15.4 µM] | -2%[11 µM]
CCOC(=O)C(C(C)=O)c1c(Br)c(O)c(O)c2c(C(=O)c3ccc(C)cc3)coc12 (configuration not stated) | 2µM* | 6% | i | 0% | 2% | ?
C[C@@]1(C(=O)O)NCCc2cc(O)c(O)cc21 | 43%[25.6 µM] | 7.9µM* | i | -1% | -1% | ?
COCc1cc(C)nc2sc(C(=O)N3CCN(c4ccccc4)CC3)c(N)c12 | 6.3µM* | -6% | i | 0% | -2% | ?
Cc1c(C(=O)O)c(O)cc2c1C(=O)c1c(O)c([C@@H]3O[C@H](CO)[C@@H](O)[C@H](O)[C@@H]3O)c(O)c(O)c1C2=O | / | ? | i | / | / | ?
CC(=O)NCCc1ccc(O)c(O)c1 | -17% | -8% | i | -1% | -4% | -4%
SMILES | 15-hLO inh | DNA Pol III inh | TsaE inh | BRCT inh red | BRCT inh green | Hsp90 Hop PPI
CCN(CC)S(=O)(=O)c1cccc(-c2nnc(SCc3nnc(-c4cccs4)o3)n2N)c1 | -4% | -6% | i | 0% | 1% | -4%
CC(C)=CCC/C(C)=C/COc1c2ccoc2cc2oc(=O)ccc12 | / | -4% | i | / | / | ?
Cn1c(NCc2ccccc2O)nc2ccccc21 | -1% | 0% | i | 1% | 0% | -5%
COC(=O)COc1ccc(S(=O)(=O)NCCC2=CCCCC2)cc1C | 6.3µM* | -5% | i | 0% | 1% | 1%
Cc1ccccc1OCC1CO1 (configuration not stated) | -1% | -11% | i | -1% | -3% | -5%
COCCNC(=O)c1ccc(-n2c(=O)c(=O)[nH]c3ccccc32)cc1 | -1% | / | / | -3% | -2% | /
O=C(c1ccc(-n2c(=O)c(=O)[nH]c3ccccc32)cc1)N1CCCN(Cc2ccccc2)CC1 | -2% | / | / | -2% | 0% | /
COc1ccc(Nc2ccc3c(c2)=NC2(CCCCC2)[N+]=3[O-])cc1 | ? | -9% | i | 1% | 2% | ?
O=C(O)CCCNc1cc(N2CCC3(CC2)OCCO3)c2noc3c2c1C(=O)c1ccccc1-3 | ? | 3.2µM* | i | ? | -15% | 3.2µM*
Nc1nc(N)c2nn(-c3ccc(C(=O)O)cc3)nc2n1 | 5%[11.4 µM] | -6%[11.4 µM] | i | 0%[15.4 µM] | 0%[15.4 µM] | 0%[11 µM]
COc1ccc(N2CC(C(=O)Nc3ccc4c(c3)OCO4)CC2=O)cc1 (configuration not stated) | -4% | -4% | i | 1% | -6% | -1%
O=C(CSc1ccc(Cl)cc1)c1ccco1 | 16µM* | ? | i | -5% | -5% | -9%
COc1ccc2nc(N3CCCC3)c(C#N)cc2c1 | ? | -7% | i | -1% | -11% | 25µM*
CCOC(=O)c1oc2cc(O)ccc2c(=O)c1-c1csc(C)n1 | 2% | -3% | i | 0% | -3% | -1%
C[C@H]1[C@H](C)CC[C@@]2(C(=O)O)CC[C@]3(C)C(=CC[C@@H]4[C@@]5(C)CC[C@H](O)C(C)(C)[C@@H]5CC[C@@]43C)[C@@H]12 | / | -2% | i | / | / | 2%
Cn1c(NC(=O)c2ccccc2Br)cc(=O)n(C)c1=O | 25µM* | 3% | i | ? | 2.5µM* | -5%
